# The campaign covered roughly 290,000 compounds. About 2,200 (0.76%) were called active. No stated cut-off is given here; in the data, active means inhibition above about 30%; inconclusive means no clear call, values can overlap the other calls; inactive means below that. The entries come from a sample that favours actives as a whole.
# Target: Protein RecA (Mycobacterium tuberculosis (strain ATCC 25618 / H37Rv)) (UniProt P9WHJ3)
# Experiment: Mtb RecA intein splicing inhibitors, primary screen, biochemical, fluorescence, HTS (AID 2221);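 further: 0% = vehicle wells and 100% = reference inhibitor control wells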
# Conditions: cell-free RecA intein splicing, active compounds read high, concentration not given here
# Sequence of Protein RecA (Mycobacterium tuberculosis (strain ATCC 25618 / H37Rv)) (P9WHJ3 whole entry, looked up): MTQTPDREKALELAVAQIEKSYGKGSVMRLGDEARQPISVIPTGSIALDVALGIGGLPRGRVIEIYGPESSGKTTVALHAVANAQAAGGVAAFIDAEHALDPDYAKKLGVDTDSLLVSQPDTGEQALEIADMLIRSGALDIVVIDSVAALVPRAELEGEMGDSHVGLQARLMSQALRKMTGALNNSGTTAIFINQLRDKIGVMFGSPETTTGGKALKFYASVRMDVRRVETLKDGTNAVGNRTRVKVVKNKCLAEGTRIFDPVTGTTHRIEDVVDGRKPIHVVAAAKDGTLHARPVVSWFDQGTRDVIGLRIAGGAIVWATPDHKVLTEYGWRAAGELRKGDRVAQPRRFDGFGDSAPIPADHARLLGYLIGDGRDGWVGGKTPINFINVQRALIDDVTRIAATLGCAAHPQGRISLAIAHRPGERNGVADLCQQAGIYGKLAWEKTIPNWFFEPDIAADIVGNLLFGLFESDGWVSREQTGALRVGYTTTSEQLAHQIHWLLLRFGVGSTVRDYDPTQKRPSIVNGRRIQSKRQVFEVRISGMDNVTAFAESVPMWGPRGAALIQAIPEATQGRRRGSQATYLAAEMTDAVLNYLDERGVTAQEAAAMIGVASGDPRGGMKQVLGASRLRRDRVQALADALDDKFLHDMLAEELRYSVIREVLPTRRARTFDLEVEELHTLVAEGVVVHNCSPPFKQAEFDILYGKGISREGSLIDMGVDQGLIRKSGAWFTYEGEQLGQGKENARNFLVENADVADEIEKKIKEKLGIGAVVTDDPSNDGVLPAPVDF
row,SMILES,inhibition
1,CCc1cccc2c3c([nH]c12)C(CC)(CC(=O)O)OCC3 (stereo not given),-3.9% (inactive)
2,CCOc1c(OC)cc(C2C(C#N)=C(N)Oc3n[nH]c(-c4ccncc4)c32)cc1OC (stereo not given),23.1% (inactive)
3,CC1=NN(c2cccc(Cl)c2)C(=O)C12CC(C)=C(C)CS2 (stereo not given),31.7% (active)
4,Cc1[nH][nH]c(=O)c1C(c1ccc(-c2ccc(Cl)cc2)o1)c1c(C)[nH][nH]c1=O,-2.86% (inactive)
5,O=C(Oc1ccccc1C(=S)N1CCCCC1)c1cc([N+](=O)[O-])cc([N+](=O)[O-])c1,28.1% (inactive)
6,COc1ccc(C2CC(c3cccs3)Nc3nnnn32)cc1 (stereo not given),2.29% (inactive)
7,O=C(CN1CCCC1)Nc1sc2c(c1C(=O)Nc1ccccc1)CCCC2,-1.42% (inactive)
8,CCCOc1ccc(Cl)cc1Nc1nc(NCCO)nc(N2CCCC2)n1,-0.826% (inactive)
9,COc1cccc(NC(=O)c2ccc3c(SCC(=O)O)c4c(nc3c2)CCCC4)c1,16.6% (inactive)
10,CCn1nnnc1SCC(=O)Nc1ccc(N(C)C)cc1,-2.84% (inactive)
11,O=C(OCC(=O)N(CCc1ccccc1)Cc1ccccc1)c1ccccc1[N+](=O)[O-],18.8% (inactive)
12,COc1ccc(C(=O)c2c(C)oc3cc([N+](=O)[O-])c(O)c([N+](=O)[O-])c23)cc1,8.62% (inactive)
13,Cc1cc(C)nc(SCc2nnc(SCC(=O)OC3CCCCC3)o2)n1,0.246% (inactive)
14,C/C(=N\NC(=O)COc1ccc(C)cc1[N+](=O)[O-])c1ccc2c(c1)OCCO2,1.11% (inactive)
15,O=C(CCl)N(Cc1cccc([N+](=O)[O-])c1)c1cccc(Cl)c1,88.1% (active)
16,CCOC(=O)C(CC)Sc1ncnc2c1nnn2-c1ccc(F)cc1 (stereo not given),36.6% (active)
17,O=C(Nc1ccc(Cl)c(Cl)c1)c1ccccc1NC(=O)C1CC=CCC1C(=O)O (stereo not given),0.473% (inactive)
18,O=C(c1cccnc1)N1CCN(S(=O)(=O)c2cccs2)CC1,-1.81% (inactive)
19,COc1cccc(NC(=O)CN(C)C(=O)c2ccccc2CCc2ccccc2)c1,5.79% (inactive)
20,CCOC(=O)c1c(NC(=O)CCl)sc(C(=O)N(CC)CC)c1C,46.7% (active)
21,COC(=O)c1nc(NC(=O)c2ccc(Cl)cc2)n[nH]1,-2.52% (inactive)
22,O=C(N/N=C\c1cc(Br)c(Br)o1)C1COc2ccccc2O1 (stereo not given),0.81% (inactive)
23,CCOC(=O)CN1C(=O)C(=O)c2cc(C)ccc21,1.57% (inactive)
24,CCOP(=O)(OCC)C(Nc1ccc([N+](=O)[O-])cc1)c1ccc(Cl)cc1 (stereo not given),5.51% (inactive)
25,COc1c(O)ccc2c1CN1CCc3cc4c(cc3C1C2)OCO4 (stereo not given),68.5% (active)

# From PubChem BioAssay AID2221 (Broad Institute, 2009)
